Test results reported in PubChem BioAssay AID1159580 (chemical genetic matrix, 2015).
The campaign covered roughly 5,500 compounds. About 2,000 (36%) were called active. Inconclusive results (about 18%) are left out. No stated cut-off is given here; in the data, active means normalized growth mostly below about 0.91 (no sharp cut-off); inconclusive means no clear call, values can overlap the other calls; inactive means mostly above about 0.92. The list shows a part of the results.

Test: chemical genetic growth profiling, strain panel (AID 1159580);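 further: tested at 20 µM; growth read once vehicle control cultures reached saturation at 30 °C; 1 = growth at the plate median or of vehicle wells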
Settings: S. cerevisiae deletion strains, growth OD

Measured: normalized growth

C#CCOC(=O)C1=CCCN(C)C1
inactive: locus YAL013W, strain DEP1, stronger effect = lower value 1.01 | locus YAL040C, strain CLN3, stronger effect = lower value 1.02 | locus YDR363W, strain ESC2, stronger effect = lower value 0.986 | locus YER002W, strain NOP16, stronger effect = lower value 1.03 | locus YGR078C, strain PAC10, stronger effect = lower value 1.01 | locus YGR229C, strain SMI1, stronger effect = lower value 1.01 | locus YMR263W, strain SAP30, stronger effect = lower value 1 | locus YMR307W, strain GAS1, stronger effect = lower value 0.959 | locus YNL153C, strain GIM3, stronger effect = lower value 1.03 | locus YNL175C, strain NOP13, stronger effect = lower value 1.01 | locus YNL197C, strain WHI3, stronger effect = lower value 0.99 | locus YNL224C, strain SQS1, stronger effect = lower value 0.998 | locus YNL322C, strain KRE1, stronger effect = lower value 1 | locus YOR083W, strain WHI5 (second series), stronger effect = lower value 1

CC(C)(N)Cc1ccccc1
inactive: locus YHR030C, strain SLT2, stronger effect = lower value 1.02 | locus YHR079C, strain IRE1, stronger effect = lower value 1.02 | locus YJL095W, strain BCK1, stronger effect = lower value 1 | locus YJR066W, strain TOR1, stronger effect = lower value 0.947 | locus YLR113W, strain HOG1, stronger effect = lower value 0.965 | locus YNL183C, strain NPR1, stronger effect = lower value 0.937 | locus YOR231W, strain MKK1, stronger effect = lower value 1.01 | locus YPL256C, strain CLN2, stronger effect = lower value 1.03
